Test results: paper PMC7862700, “An all-to-all approach to the identification of sequence-specific readers for epigenetic DNA modifications on cytosine”

Legend:
Assay in all cases: DAPPL (digital affinity profiling via proximity ligation, sequencing); 10 mM Tris-HCl pH 7.5, 50 mM NaCl, 1 mM DTT, 4% glycerol, room temperature, 30 min; GST-TFs on glutathione beads, 16-mer random dsDNA library, 0.1% formaldehyde crosslink after washing; high values mean tight binding
FLI1 = target: T1, FLI1 (Homo sapiens, UniProt Q01543 1-452); settings: protein: recombinant; tags: N-terminal GST; dsDNA, one strand shown
T1 sequence: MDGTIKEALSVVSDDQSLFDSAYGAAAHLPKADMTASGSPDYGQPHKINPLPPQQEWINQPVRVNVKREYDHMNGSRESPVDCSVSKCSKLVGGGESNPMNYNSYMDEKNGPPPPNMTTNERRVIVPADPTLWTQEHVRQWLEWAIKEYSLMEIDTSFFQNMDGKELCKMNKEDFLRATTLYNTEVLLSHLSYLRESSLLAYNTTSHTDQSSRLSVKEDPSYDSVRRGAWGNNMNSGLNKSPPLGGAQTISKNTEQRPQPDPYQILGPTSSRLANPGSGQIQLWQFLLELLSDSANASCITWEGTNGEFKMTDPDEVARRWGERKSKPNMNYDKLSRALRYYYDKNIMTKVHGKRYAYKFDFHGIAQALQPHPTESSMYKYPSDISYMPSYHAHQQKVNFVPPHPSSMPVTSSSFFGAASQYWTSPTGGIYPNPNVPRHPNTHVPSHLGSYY
Summary of the method: (§1)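 A tag-only sample was pooled with DNA-barcoded human transcription factors that had been expressed in yeast as GST fusions and captured on glutathione beads. The pools were incubated for 30 min at room temperature with 200 nmole of a random double-stranded 16-mer DNA library in Tris/NaCl/DTT/glycerol buffer, then washed, crosslinked with 0.1% formaldehyde, proximity-ligated (BsaI/T4 ligase, 1 h, 37 °C), PCR-amplified and sequenced on an Illumina NextSeq500. Binding signal is each hexamer's read frequency for a factor divided by its frequency for the tag-only sample.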

ELK1 = target: T2, ELK1 (Homo sapiens, UniProt P19419 1-428); settings: protein: recombinant; tags: N-terminal GST; dsDNA, one strand shown
T2 sequence: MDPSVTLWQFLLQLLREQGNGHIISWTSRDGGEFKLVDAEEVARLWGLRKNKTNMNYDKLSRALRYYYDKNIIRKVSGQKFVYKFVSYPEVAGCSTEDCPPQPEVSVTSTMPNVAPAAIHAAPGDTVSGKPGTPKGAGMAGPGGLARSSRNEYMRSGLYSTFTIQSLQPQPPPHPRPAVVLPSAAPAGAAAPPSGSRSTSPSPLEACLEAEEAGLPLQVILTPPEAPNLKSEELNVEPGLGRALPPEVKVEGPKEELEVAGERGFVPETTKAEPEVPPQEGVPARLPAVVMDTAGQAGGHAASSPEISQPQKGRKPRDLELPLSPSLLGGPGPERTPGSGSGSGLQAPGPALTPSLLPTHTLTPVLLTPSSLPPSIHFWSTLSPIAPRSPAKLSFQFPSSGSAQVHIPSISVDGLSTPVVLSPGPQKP
Summary of the method: as §1

GABPA = target: T3, GABPA (Homo sapiens, UniProt Q06546 1-454); settings: protein: recombinant; tags: N-terminal GST; dsDNA, one strand shown
T3 sequence: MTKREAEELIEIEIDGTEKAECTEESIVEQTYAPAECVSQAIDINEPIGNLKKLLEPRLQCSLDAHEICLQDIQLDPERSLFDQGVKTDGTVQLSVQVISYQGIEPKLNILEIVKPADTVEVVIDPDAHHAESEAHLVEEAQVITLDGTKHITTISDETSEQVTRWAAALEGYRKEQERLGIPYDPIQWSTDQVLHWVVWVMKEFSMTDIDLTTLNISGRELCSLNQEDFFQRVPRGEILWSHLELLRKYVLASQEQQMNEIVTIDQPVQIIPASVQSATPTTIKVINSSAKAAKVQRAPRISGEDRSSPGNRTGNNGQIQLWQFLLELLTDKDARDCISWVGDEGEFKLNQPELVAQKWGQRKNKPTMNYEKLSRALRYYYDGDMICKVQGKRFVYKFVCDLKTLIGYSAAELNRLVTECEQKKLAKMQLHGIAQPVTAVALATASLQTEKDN
Summary of the method: as §1

ERG = target: T4, ERG (Homo sapiens, UniProt P11308 1-479); settings: protein: recombinant; tags: N-terminal GST; dsDNA, one strand shown
T4 sequence: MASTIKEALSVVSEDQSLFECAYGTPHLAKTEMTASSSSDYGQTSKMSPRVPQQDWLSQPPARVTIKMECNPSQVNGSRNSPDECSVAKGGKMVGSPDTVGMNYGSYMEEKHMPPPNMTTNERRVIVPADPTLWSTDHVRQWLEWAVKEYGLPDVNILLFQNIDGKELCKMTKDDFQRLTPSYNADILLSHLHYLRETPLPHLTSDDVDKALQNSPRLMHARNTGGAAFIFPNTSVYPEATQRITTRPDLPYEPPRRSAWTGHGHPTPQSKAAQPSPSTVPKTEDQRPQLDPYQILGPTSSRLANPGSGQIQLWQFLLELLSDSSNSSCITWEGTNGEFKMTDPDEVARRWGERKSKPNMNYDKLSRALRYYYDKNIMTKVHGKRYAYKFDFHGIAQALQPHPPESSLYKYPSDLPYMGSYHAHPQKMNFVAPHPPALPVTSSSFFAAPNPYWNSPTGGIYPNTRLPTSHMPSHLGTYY
Summary of the method: as §1

ELF1 = ELF1 (Homo sapiens, UniProt P32519 1-619); settings: protein: recombinant; tags: N-terminal GST; dsDNA, one strand shown
Summary of the method: as §1

EHF = target: T5, EHF (Homo sapiens, UniProt Q9NZC4 1-300); settings: protein: recombinant; tags: N-terminal GST; dsDNA, one strand shown
T5 sequence: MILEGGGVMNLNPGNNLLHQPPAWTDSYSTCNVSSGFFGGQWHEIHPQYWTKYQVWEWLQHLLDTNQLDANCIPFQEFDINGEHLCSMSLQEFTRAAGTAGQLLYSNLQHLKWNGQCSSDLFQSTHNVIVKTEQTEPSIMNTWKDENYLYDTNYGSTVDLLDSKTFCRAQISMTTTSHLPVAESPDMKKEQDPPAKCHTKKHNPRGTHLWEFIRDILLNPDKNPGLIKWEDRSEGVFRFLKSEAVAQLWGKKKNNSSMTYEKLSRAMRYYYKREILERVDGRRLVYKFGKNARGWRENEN
Summary of the method: as §1

SPI1 = SPI1 (Homo sapiens, UniProt P17947 1-270); settings: protein: recombinant; tags: N-terminal GST; dsDNA, one strand shown
Summary of the method: as §1

SPIB = SPIB (Homo sapiens, UniProt Q01892 1-262); settings: protein: recombinant; tags: N-terminal GST; dsDNA, one strand shown
Summary of the method: as §1

ELK3 = target: T6, ELK3 (Homo sapiens, UniProt P41970 1-407); settings: protein: recombinant; tags: N-terminal GST; dsDNA, one strand shown
T6 sequence: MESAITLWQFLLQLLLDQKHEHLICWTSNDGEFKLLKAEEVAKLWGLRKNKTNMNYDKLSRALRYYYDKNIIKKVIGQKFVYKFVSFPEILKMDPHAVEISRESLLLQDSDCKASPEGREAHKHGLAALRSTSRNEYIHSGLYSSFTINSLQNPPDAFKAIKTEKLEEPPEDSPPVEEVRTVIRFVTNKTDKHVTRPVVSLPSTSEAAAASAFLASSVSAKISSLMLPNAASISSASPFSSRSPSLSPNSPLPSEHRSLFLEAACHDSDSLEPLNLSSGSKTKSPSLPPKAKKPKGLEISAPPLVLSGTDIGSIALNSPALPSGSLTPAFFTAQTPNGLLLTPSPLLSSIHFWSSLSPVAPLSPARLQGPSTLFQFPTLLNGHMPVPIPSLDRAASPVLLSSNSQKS
Summary of the method: as §1

FEV = target: T7, FEV (Homo sapiens, UniProt Q99581 1-238); settings: protein: recombinant; tags: N-terminal GST; dsDNA, one strand shown
T7 sequence: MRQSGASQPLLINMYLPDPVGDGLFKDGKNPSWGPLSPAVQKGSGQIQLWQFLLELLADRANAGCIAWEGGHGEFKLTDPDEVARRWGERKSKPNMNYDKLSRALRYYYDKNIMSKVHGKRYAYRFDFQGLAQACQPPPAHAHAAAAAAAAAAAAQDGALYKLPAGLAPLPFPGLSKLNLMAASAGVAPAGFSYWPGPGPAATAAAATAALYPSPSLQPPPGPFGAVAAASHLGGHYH
Summary of the method: as §1

ETV5 = ETV5 (Homo sapiens, UniProt P41161 1-510); settings: protein: recombinant; tags: N-terminal GST; dsDNA, one strand shown
Summary of the method: as §1

HSF1 = HSF1 (Homo sapiens, UniProt Q00613 1-529); settings: protein: recombinant; tags: N-terminal GST; chain copies: 3; dsDNA, one strand shown
Summary of the method: as §1

SPIC = target: T8, SPIC (Homo sapiens, UniProt Q8N5J4 1-248); settings: protein: recombinant; tags: N-terminal GST; dsDNA, one strand shown
T8 sequence: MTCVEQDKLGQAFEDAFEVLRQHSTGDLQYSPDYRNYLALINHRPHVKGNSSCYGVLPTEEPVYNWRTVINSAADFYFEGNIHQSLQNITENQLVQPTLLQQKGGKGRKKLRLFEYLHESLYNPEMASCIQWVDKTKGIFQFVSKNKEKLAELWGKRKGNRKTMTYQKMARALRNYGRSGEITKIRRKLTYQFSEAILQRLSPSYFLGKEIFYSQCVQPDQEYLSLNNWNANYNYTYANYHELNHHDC
Summary of the method: as §1

ELF4 = ELF4 (Homo sapiens, UniProt Q99607 1-663); settings: protein: recombinant; tags: N-terminal GST; dsDNA, one strand shown
Summary of the method: as §1

ELK4 = target: T9, ELK4 (Homo sapiens, UniProt P28324-2 1-405); settings: protein: recombinant; tags: N-terminal GST; dsDNA, one strand shown
T9 sequence: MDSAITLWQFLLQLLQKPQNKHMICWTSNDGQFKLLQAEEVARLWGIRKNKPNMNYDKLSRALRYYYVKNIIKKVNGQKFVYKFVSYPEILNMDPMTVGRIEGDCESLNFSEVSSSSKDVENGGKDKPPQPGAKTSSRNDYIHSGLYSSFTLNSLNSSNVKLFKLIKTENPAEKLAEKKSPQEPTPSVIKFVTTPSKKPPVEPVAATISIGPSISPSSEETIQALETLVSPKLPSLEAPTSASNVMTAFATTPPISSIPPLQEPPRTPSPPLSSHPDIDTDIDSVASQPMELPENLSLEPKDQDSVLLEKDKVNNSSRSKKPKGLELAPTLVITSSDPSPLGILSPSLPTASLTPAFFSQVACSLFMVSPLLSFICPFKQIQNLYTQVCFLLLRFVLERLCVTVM
Summary of the method: as §1

ETV2 = target: T10, ETV2 (Homo sapiens, UniProt O00321 1-342); settings: protein: recombinant; tags: N-terminal GST; dsDNA, one strand shown
T10 sequence: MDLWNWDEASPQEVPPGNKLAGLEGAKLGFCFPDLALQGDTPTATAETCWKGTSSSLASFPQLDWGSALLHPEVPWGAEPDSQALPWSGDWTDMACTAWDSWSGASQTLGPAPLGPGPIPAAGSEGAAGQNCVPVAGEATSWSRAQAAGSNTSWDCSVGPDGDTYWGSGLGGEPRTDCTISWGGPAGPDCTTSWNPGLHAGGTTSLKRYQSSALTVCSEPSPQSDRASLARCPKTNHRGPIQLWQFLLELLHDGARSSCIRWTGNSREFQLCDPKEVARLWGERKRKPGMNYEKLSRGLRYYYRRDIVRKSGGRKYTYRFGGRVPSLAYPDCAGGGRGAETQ
Summary of the method: as §1

ELF3 = target: T11, ELF3 (Homo sapiens, UniProt P78545 1-371); settings: protein: recombinant; tags: N-terminal GST; dsDNA, one strand shown
T11 sequence: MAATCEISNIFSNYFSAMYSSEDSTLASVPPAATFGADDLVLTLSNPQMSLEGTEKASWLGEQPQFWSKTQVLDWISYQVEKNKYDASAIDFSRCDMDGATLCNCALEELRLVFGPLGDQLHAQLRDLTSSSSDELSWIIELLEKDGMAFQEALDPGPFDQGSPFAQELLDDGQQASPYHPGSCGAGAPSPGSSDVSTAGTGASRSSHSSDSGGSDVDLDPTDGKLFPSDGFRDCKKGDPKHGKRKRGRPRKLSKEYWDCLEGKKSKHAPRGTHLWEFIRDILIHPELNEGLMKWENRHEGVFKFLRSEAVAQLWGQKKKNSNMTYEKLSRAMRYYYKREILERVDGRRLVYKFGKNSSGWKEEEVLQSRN
Summary of the method: as §1

CRX = CRX (Homo sapiens, UniProt O43186 1-299); settings: protein: recombinant; tags: N-terminal GST; dsDNA, one strand shown
Summary of the method: as §1

ETV1 = ETV1 (Homo sapiens, UniProt P50549 1-477); settings: protein: recombinant; tags: N-terminal GST; dsDNA, one strand shown
Summary of the method: as §1

Chain of ELF4 (Q99607 whole entry): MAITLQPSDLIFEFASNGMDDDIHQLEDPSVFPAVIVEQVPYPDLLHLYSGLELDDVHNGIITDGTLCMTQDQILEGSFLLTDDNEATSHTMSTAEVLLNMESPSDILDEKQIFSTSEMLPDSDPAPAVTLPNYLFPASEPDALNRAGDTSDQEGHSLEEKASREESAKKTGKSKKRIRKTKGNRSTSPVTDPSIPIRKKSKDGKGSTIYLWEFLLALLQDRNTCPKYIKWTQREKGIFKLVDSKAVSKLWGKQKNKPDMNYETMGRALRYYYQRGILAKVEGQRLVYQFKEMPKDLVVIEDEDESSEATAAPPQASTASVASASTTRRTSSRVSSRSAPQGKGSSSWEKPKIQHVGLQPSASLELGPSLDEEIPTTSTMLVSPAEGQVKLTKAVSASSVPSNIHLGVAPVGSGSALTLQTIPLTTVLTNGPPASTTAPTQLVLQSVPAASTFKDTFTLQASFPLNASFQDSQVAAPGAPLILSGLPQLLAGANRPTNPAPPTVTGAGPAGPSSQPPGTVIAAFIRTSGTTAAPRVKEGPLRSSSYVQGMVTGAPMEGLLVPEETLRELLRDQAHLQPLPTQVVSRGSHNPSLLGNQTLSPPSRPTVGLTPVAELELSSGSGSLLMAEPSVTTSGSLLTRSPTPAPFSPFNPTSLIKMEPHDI
Chain of SPIB (Q01892 whole entry): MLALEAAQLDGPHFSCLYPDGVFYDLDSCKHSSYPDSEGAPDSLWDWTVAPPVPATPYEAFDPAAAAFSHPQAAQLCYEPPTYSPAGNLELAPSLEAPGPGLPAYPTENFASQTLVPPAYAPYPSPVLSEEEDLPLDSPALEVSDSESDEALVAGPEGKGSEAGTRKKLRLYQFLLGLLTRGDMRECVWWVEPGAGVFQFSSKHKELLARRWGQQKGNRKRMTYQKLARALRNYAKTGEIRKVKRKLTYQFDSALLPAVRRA
Chain of ETV1 (P50549 whole entry): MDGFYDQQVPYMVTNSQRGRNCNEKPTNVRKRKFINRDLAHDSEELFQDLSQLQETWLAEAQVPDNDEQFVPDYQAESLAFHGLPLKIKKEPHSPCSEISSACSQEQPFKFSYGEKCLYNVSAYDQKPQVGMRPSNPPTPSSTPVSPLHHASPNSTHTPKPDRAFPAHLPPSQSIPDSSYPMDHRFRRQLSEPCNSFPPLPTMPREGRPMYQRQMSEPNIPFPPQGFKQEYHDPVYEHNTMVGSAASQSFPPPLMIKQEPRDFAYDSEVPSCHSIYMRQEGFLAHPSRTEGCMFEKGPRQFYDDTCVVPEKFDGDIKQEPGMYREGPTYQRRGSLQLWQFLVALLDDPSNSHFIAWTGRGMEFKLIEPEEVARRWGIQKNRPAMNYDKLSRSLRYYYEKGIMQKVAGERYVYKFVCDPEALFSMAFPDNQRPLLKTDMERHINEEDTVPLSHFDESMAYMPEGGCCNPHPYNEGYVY
Chain of ELF1 (P32519 whole entry): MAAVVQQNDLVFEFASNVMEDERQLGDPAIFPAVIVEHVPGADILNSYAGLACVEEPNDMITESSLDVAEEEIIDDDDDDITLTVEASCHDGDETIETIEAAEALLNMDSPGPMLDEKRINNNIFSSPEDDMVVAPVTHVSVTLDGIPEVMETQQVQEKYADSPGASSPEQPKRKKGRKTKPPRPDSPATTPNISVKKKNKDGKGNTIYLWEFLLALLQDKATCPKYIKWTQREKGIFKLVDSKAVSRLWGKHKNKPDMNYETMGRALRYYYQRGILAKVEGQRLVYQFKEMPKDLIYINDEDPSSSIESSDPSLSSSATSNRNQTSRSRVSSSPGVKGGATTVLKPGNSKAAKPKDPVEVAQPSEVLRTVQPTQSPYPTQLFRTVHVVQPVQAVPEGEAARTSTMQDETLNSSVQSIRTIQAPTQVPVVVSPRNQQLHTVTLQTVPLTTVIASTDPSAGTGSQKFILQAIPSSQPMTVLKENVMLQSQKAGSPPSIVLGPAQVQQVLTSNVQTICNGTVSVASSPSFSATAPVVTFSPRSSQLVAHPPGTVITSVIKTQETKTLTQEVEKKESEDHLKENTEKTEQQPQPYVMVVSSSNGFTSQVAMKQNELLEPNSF
Chain of ETV5 (P41161 whole entry): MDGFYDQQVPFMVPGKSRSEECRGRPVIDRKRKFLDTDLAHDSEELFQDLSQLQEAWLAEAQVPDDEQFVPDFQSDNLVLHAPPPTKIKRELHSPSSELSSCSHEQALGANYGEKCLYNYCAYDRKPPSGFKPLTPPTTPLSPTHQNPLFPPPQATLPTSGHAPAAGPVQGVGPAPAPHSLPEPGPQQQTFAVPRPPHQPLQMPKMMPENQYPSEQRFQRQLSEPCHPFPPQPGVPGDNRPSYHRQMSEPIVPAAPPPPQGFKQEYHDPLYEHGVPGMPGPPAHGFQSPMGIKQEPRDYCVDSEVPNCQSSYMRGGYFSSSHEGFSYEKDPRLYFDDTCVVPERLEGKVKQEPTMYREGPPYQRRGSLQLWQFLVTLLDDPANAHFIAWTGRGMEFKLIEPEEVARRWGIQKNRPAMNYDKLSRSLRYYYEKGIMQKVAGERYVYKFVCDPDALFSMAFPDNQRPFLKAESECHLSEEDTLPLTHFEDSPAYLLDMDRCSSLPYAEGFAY
Chain of HSF1 (Q00613 whole entry): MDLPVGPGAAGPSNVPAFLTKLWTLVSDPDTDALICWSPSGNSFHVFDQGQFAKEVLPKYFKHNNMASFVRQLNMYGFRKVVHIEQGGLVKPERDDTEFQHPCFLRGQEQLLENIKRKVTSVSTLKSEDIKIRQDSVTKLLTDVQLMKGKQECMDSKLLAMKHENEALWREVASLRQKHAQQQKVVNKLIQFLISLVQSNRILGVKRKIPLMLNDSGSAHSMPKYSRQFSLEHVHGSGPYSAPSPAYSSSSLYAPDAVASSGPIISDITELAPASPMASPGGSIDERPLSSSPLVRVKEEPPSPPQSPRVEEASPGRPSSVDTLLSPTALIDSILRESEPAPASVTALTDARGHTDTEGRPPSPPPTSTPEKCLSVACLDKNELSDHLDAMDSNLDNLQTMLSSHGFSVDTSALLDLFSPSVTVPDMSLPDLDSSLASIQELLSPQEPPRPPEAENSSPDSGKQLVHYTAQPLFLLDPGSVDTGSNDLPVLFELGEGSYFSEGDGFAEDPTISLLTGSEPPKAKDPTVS
Chain of CRX (O43186 whole entry): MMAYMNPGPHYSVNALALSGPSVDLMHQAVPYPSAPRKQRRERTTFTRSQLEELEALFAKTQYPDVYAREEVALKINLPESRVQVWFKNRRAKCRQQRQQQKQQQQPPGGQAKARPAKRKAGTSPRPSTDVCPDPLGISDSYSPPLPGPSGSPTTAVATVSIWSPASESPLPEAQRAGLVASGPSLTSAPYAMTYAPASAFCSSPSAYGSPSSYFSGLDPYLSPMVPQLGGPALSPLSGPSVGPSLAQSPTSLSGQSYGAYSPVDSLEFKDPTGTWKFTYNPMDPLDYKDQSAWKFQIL

CTAAGA
binding signal (FLI1): 1.21 fold enrichment (6-mer frequency, TF over GST control)
binding signal (ELK1): 1.22 fold enrichment (6-mer frequency, TF over GST control)
binding signal (GABPA): 1.16 fold enrichment (6-mer frequency, TF over GST control)
binding signal (ERG): 1.17 fold enrichment (6-mer frequency, TF over GST control)
binding signal (ELF1): 1.18 fold enrichment (6-mer frequency, TF over GST control)
binding signal (EHF): 1.26 fold enrichment (6-mer frequency, TF over GST control)
binding signal (SPI1): 1.15 fold enrichment (6-mer frequency, TF over GST control)
binding signal (SPIB): 1.24 fold enrichment (6-mer frequency, TF over GST control)
binding signal (ELK3): 1.18 fold enrichment (6-mer frequency, TF over GST control)
binding signal (FEV): 1.08 fold enrichment (6-mer frequency, TF over GST control)
binding signal (ETV5): 1.24 fold enrichment (6-mer frequency, TF over GST control)
binding signal (HSF1): 1.64 fold enrichment (6-mer frequency, TF over GST control)
binding signal (SPIC): 1.18 fold enrichment (6-mer frequency, TF over GST control)
binding signal (ELF4): 1.27 fold enrichment (6-mer frequency, TF over GST control)
binding signal (ELK4): 1.16 fold enrichment (6-mer frequency, TF over GST control)
binding signal (ETV2): 1.2 fold enrichment (6-mer frequency, TF over GST control)
binding signal (ELF3): 1.24 fold enrichment (6-mer frequency, TF over GST control)
binding signal (CRX): 2.05 fold enrichment (6-mer frequency, TF over GST control)
binding signal (ETV1): 1.22 fold enrichment (6-mer frequency, TF over GST control)
